# Most compounds without a hit are left out; they make up all but 6.7% or so of the library.
# KB-3-1 cytotox = KB-3-1 parental cell cytotoxicity. KB-3-1 viability, CellTiter-Glo ATP luminescence, 72 h. Potency, µM (highest dose often 46.1 µM), hits mostly cytotoxic. 400,000 compounds, 1.4% hits. AID 1347075; note: % is set by controls: 0 for no effect and ±100 for the full control effect; nearly all actives have a fitted effect of over 60% in size
#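 Cytotoxicity in the drug-sensitive parental line KB-3-1 was scored as loss of CellTiter-Glo luminescence following 72 h incubation with compound. Values come from curve fitting of normalized concentration-response data.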
# SW480 rerep = DNA re-replication induction in SW480 cells | 340,000 compounds, 1.8% hits | Potency, µM (doses to about 46.1 µM), without a hit: at the top dose re-replication activation, hits mostly activators | SW480 DNA re-replication, Hoechst DNA content imaging, 48 h; note: % of control where 0% means no effect; nearly all actives have a fitted effect of over 55% in size
#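 Readout is total intensity of Hoechst-stained nuclei, excited at 405 nm and collected at 500-530 nm. Compound treatment lasted 48 hr at 37 C in 5% CO2 before staining.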
# PINK1 modulator = PINK1 expression modulation. PINK1 immunofluorescence, high-content cytometry, 24 h. Potency, µM (doses to about 76.6 µM), for the others: top-dose activation (PINK1 increase), hits mostly activators. 410,000 compounds, 0.2% hits; active = well fitted activation curve with a large enough effect; inconclusive = small, poorly fitted or top-dose-only effect; cell line not stated here; note: % of control where 0% means no effect; nearly all actives have a fitted effect of over 65% in size
#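 Fluorescence from anti-PINK1 antibody, together with nuclear and cell stains, was scanned on a laser-scanning cytometer. Before staining, stable-line cells were incubated 24 hours with compounds at 5 concentrations; primary antibody 12 h at 10 degrees C.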
# KB-V1 cytotox = KB-V1 MDR subline cytotoxicity. 400,000 compounds, 3.4% hits. AID 1347076. Potency, µM (doses to about 46.1 µM), most hits filed as cytotoxic. KB-V1 MDR cells viability, CellTiter-Glo, 72 h; note: % is set by controls: 0 for no effect and ±100 for the full control effect; nearly all actives have a fitted effect of over 60% in size
#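 Readout: CellTiter-Glo luminescence, 10 min after addition. Cells: KB-V1 MDR subline, 72 h at 37 degrees C with compound. Analysis: corrected, normalized data fitted to concentration-effect curves.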
# MCF10A rerep = induces DNA re-replication in MCF 10a normal breast cells | MCF 10A DNA re-replication, Hoechst nuclear intensity, 48 h | Potency, µM (highest dose often 46.1 µM), inactives show at the highest dose activity, positive = re-replication, usual class: activators | 350,000 compounds, 2.9% hits; note: % of control where 0% means no effect; nearly all actives have a fitted effect of over 50% in size
# Starred values were filed as active, the others as inactive; i = inactive; ? = inconclusive; . = no result shown; [ ] = remark or other dose. Unless noted, calls come from the whole dose curve; as a rule, active = well fitted curve in the direction sought with a large enough effect; inconclusive = small, poorly fitted or top-dose-only effect, or another doubt; inactive = no such curve, though single readings can be large; an effect the other way counts as inactive or inconclusive. Potency is the fitted concentration of half-maximal effect.
SMILES,KB-3-1 cytotox,SW480 rerep,PINK1 modulator,KB-V1 cytotox,MCF10A rerep
COc1ccccc1N1CCN(c2ccc(-c3ccccc3)nn2)CC1,2.06µM*,4.11µM*,2.5%,2.06µM*,2.59µM*
COc1ccc(-c2cc(C(F)F)n3ncc(C(=O)N4CCN(C)CC4)c3n2)cc1,i,16.5%,-2.4%,i,16.8%
N#Cc1ccccc1OCCCNC1CCCC1,i,6.1%,1.2%,i,-4.2%
CCC1CCC/C1=N\NC(=O)c1cc(C)[nH]n1 (configuration not stated),i,16.4µM*,.,i,2.91µM*
CCC(CC)C(=O)Nc1ccc2nc(SCC(=O)N3CCCC3)sc2c1,.,.,0.1%,.,.
Cc1cc(O)c(C(c2ccccc2)N2CCN(c3ccc(F)cc3)CC2)c(=O)n1Cc1ccco1 (configuration not stated),i,.,0.2%,i,.
CSc1nc(N2CCOCC2)nc2ccc(C)cc12,i,?,1.1%,i,20.6µM*
O=[N+]([O-])c1ccc(Nc2nc(N/N=C/c3cccc(F)c3)nc(N3CCCC3)n2)cc1,i,-8.3%,?,i,?
Cc1cccc(-c2noc(CN(C(C)C)S(=O)(=O)c3ccc(Br)cc3)n2)c1,.,.,-0.4%,.,.
C[C@@H]1CNC(=O)c2c(C(=O)NCC(=O)OC(C)(C)C)ncn21,i,.,1.7%,i,.
CCN1CCN(Cc2ccc(NC(=O)c3cc(NC(=O)c4ccno4)cc(OC)c3)cc2C(F)(F)F)CC1,i,-0.4%,1.4%,i,?
Cc1cc(C(=O)NCCCn2ccnc2)cs1,i,-12.8%,10µM*,i,-12.8%
CN(Cc1ccc(OC(F)F)cc1)C(=O)c1ccc(S(=O)(=O)N(C)c2ccccc2)cc1,?,-11.4%,1.1%,i,12.1%
Cc1cccc(NC(=S)N2CCn3cccc3C2c2cccnc2)c1 (configuration not stated),i,-5.5%,-1.0%,16.4µM*,-1.5%
CN(c1ccccc1)S(=O)(=O)c1ccc(NC(=O)CC(=O)c2ccccc2)cc1,i,6.0%,?,i,9.6%
CCCNC(=O)c1c(N)n(-c2ccc3c(c2)OCO3)c2nc3ccccc3nc12,?,?,5.7%,i,16.8%
COCOc1ccc(/C=C2/Oc3cc(OCOC)cc(OCOC)c3C2=O)c(OCOC)c1,i,?,3.6%,i,6.51µM*
CCCCSc1nnc2[nH]c(=O)cc(N)n12,i,-5.6%,?,8.2µM*,5.7%
CCOc1cc(CNC(=O)c2ccc(C)c(NC(=O)c3nsc4ccccc34)c2)ccc1OC,i,.,-0.2%,i,.
Cc1cc(C)cc(N2C(=O)CC(N3CCOCC3)C2=O)c1 (configuration not stated),i,22.4%,1.0%[38.3 µM],i,18.4µM*
O=C(NCC(=O)N1CCCCCCC1)c1cccc([N+](=O)[O-])c1,i,1.6%,-1.2%,20.6µM*,-0.3%
Cc1cc(C(=O)NNc2ccc(C)c(C)c2)no1,?,?,4.1%,?,16.4µM*
CCC(c1nnnn1Cc1ccccc1)N(Cc1ccccc1)Cc1cc2cc(C)ccc2[nH]c1=O (configuration not stated),i,.,1.3%,i,.
COc1cccc(N2CCN(c3ncnc4c3cnn4-c3ccc(C)cc3C)CC2)c1,10.3µM*,5.4%,-1.9%,?,6.51µM*
COc1cc([N+](=O)[O-])ccc1NC(=S)Nc1cc(C(=O)OC(C)C)cc(C(=O)OC(C)C)c1,?,17.3%,15.8µM*,?,?
SMILES,KB-3-1 cytotox,SW480 rerep,PINK1 modulator,KB-V1 cytotox,MCF10A rerep
CCOC(=O)c1c(CSc2ccccc2)oc2ccc(O)cc12,i,0.3%,6.8%,i,18.4µM*
Nc1nc2nc(-c3cccs3)cc(C(F)(F)F)n2n1,i,?,0.3%,i,20.6µM*
CC(=O)N1CCC2(CC1)CC(=O)c1cc(OCC(=O)N3CCOCC3)ccc1O2,i,20.6µM*,-0.1%,i,7.3%
NC(=O)NC(=O)COC(=O)/C=C/c1cccc(Br)c1,i,-3.3%,1.8%,i,-1.9%
O=C(CCl)Nc1cc(-c2ccccc2)nn1-c1ccccc1,?,?,-7.3%[38.3 µM],7.31µM*,?
CCN1CCN(c2ccc(S(=O)(=O)N3CCCCC3)cc2NC(=O)c2ccc([N+](=O)[O-])o2)CC1,?,7.31µM*,-2.0%,?,?

# Source: PubChem
